Source: PubChem BioAssay AID651956 (Broad Institute, 2012)
Entries with a potency or affinity are not part of this list. Records with an inconclusive call do not appear. Activity calls are given as the source filed them.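 How the source made its calls: active means in every test run, a fitted half-maximal concentration for signal decrease at or below twice the highest tested concentration; inconclusive means runs disagree, flat 30 to 70% decrease, or poor fit; inactive means the rest.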

test: miR-122 activators in hepatoma reporter cells, dose response, cell-based, Huh7 psiCHECK-miR122, Renilla luciferase, cherry-picked (AID 651956); conditions: 48 h; series mostly up to 35 µM; activity change, negative = signal decrease: at the top concentration;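 further: Renilla luciferase from a miR-122 sensor reporter so lower signal means miR-122 activation; 0% = median neutral control wells and -100% = median positive control wells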

Activity change, negative = signal decrease, inactive:
CCNC(=O)C[C@@H]1CC[C@@H]2[C@@H](COc3ccc(NC(=O)c4ccccc4)cc3C(=O)N2C)O1 57.6%, Cc1ccccc1NC(=O)Nc1ccc2c(c1)C(=O)N(C)[C@H]1CC[C@@H](CC(=O)O)O[C@H]1CO2 387% [at 30 µM], CC(C)C(=O)Nc1ccc2c(c1)C(=O)N(C)[C@@H]1CC[C@@H](CC(=O)N[C@H](C)c3ccccc3)O[C@@H]1CO2 -36.3%, c1cnc(N2CCN(Cc3c[nH]c4ccccc34)CC2)nc1 -24.5%, C[C@@H]1CN([C@@H](C)CO)S(=O)(=O)c2ccc(C#Cc3ccccc3F)cc2O[C@H]1CN(C)C(=O)c1ccc2c(c1)OCO2 -53.2%, COc1cc(Cl)cc(/C=N\NC(=O)c2ccc3c(c2)OCO3)c1O 42.6%, CC(C)C(=O)Nc1ccc2c(c1)C(=O)N(C)[C@H]1CC[C@@H](CC(=O)NCCCN(C)C)O[C@H]1CO2 -23.1%, COCC(=O)N(C[C@H]1N[C@@H](CO)[C@@H]1c1ccc(C2=CCCC2)cc1)C(C)C -21.5%, O=C(CSc1nc2ccccc2s1)N1CCOCC1 -20.8%, COc1ccccc1CNc1nc(Nc2ccccc2Cl)c2sccc2n1 21.4%, COc1ccc(NS(=O)(=O)c2ccc(NC(=O)C(C)(C(F)(F)F)C(F)(F)F)cc2)nn1 -17.6%, CNC(=O)c1nc(C)n(-c2cc(Cl)cc(Cl)c2)n1 104%, COC(=O)C[C@@H]1CC[C@H]2[C@@H](COc3ccc(NC(=O)Nc4ccccc4C)cc3C(=O)N2C)O1 13.5%, CN(C)CCCN(C(=O)CCc1ccccc1)c1nc2ccc(Br)cc2s1 -98.6%, COC(=O)C[C@H]1CC[C@H]2[C@H](COc3ccc(NC(=O)NC(C)C)cc3C(=O)N2C)O1 -0.168%, CN1C(=O)c2cc(NC(=O)c3cccs3)ccc2OC[C@@H]2O[C@@H](CC(=O)O)CC[C@@H]21 41.8%, C[C@H](CO)N1C[C@H](C)[C@@H](CN(C)CC2CCCCC2)OCCCC[C@H](C)Oc2ccc(NC(=O)Nc3cccc4ccccc34)cc2C1=O -9.91%, CN1C(=O)c2cc(NC(=O)c3cccs3)ccc2OC[C@@H]2O[C@@H](CC(=O)O)CC[C@H]21 -15.8%, CN1C(=O)c2cc(NC(=O)c3cccs3)ccc2OC[C@@H]2O[C@@H](CC(=O)NCCN3CCCCC3)CC[C@H]21 120%, CN1C(=O)c2cc(NC(=O)c3cccs3)ccc2OC[C@H]2O[C@@H](CC(=O)NCCN3CCCCC3)CC[C@H]21 17.9%, COCC(=O)Nc1ccc2c(c1)C(=O)N(C)[C@@H]1CC[C@@H](CC(=O)NC3CCCC3)O[C@@H]1CO2 13.2%, CCCNC(=O)C[C@@H]1CC[C@@H]2[C@@H](COc3ccc(NC(=O)c4ccc(C(F)(F)F)cc4)cc3C(=O)N2C)O1 -48.5%, Cc1ccc(-c2nnn(CC(=O)N(CC(=O)NCC3CCCO3)c3ccccc3)n2)o1 (stereo not given) -15.9%, Cc1cc(C)cc(OCC(O)CN2CCC(CN3C(=O)c4cccc5cccc(c45)C3=O)CC2)c1 (stereo not given) 1.75%, Cc1cc(C(=O)Nc2cccc(O)c2)co1 -6.99%
